From the supplement of paper PMC6522484
± gives the standard deviation of the averaged measurements.

Key:
DLD1 [1] = experiment: cell viability (CellTiter-Glo) relative to plate median (fraction of plate median); higher = more viable cells; conditions: 5 µM; treatment time 24 h; reporter: 7TFP
In short: (§1)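 After seeding in 384-well plates, colorectal cancer cell lines carrying stable lentiviral TCF/Wnt firefly luciferase reporters (7TFP or TCF4/Wnt) were left 24 h. Library compounds were then added at a final 5 µM for 24 h. A Tecan F500 reader measured firefly luciferase or CellTiterGlo luminescence on parallel plates, with each well normalised to the plate median by webcellHTS2 (additive, no log transformation), and two independent replicates averaged.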

HCT116 = experiment: as above; conditions: 5 µM; treatment time 24 h; reporter: TCF4/Wnt
In short: as §1

SW480 [2] = experiment: as above; conditions: 5 µM; treatment time 24 h; reporter: 7TFP
In short: as §1

DLD1 [3] = experiment: TCF/Wnt firefly luciferase reporter signal relative to plate median (fraction of plate median); higher = higher Wnt reporter signal; conditions: 5 µM; treatment time 24 h; reporter: 7TFP
In short: as §1

SW480 [4] = experiment: as above; conditions: 5 µM; treatment time 24 h; reporter: 7TFP
In short: as §1

Structure (SMILES) | cell viability (DLD1 [1]) | cell viability (HCT116) | cell viability (SW480 [2]) | TCF/Wnt firefly luciferase reporter signal (DLD1 [3]) | TCF/Wnt firefly luciferase reporter signal (SW480 [4])
CC(C)(C)NCC(O)c1ccc(O)c(CO)c1 (stereo not given) | 0.952 ± 0.096 | 1.07 ± 0.092 | 0.922 ± 0.0057 | 1.06 ± 0.014 | 0.995 ± 0.14
CN(C)c1nc(N(C)C)nc(N(C)C)n1 | 0.976 ± 0.076 | 0.97 ± 0.057 | 1.05 | 1.03 ± 0.035 | 1.01 ± 0.09
O=c1[nH]c(=O)n([C@H]2C[C@H](O)[C@@H](CO)O2)cc1F | 0.609 ± 0.026 | 1.05 ± 0.057 | 0.963 ± 0.024 | 0.688 ± 0.12 | 0.971 ± 0.069
O=C1c2c(O)cccc2Cc2cccc(O)c21 | 0.945 ± 0.025 | 1.02 ± 0.074 | 1.08 ± 0.05 | 0.988 ± 0.031 | 0.933 ± 0.017
COc1cccc2c1C(=O)c1c(O)c3c(c(O)c1C2=O)C[C@@](O)(C(=O)CO)C[C@@H]3O[C@H]1C[C@H](N)[C@@H](O)[C@H](C)O1 | 1.03 ± 0.028 | 0.589 ± 0.19 | 1.11 ± 0.13 | 1.16 ± 0.014 | 0.727 ± 0.082
C[C@@H]1O[C@@H](O[C@H]2[C@H](O[C@H]3CC[C@@]4(C)[C@@H](CC[C@]5(C)[C@@H]4CC=C4[C@@H]6CC(C)(C)CC[C@]6(C(=O)O)CC[C@]45C)[C@]3(C)CO)OC[C@H](O)[C@@H]2O)[C@H](O)[C@H](O)[C@H]1O | 1.04 ± 0.062 | 1.05 ± 0.1 | 1.03 ± 0.098 | 1.04 ± 0.014 | 1.06 ± 0.064
C=CCSSSCC=C | 1.05 ± 0.09 | 1.09 ± 0.014 | 0.99 ± 0.042 | 1.02 ± 0.073 | 0.874 ± 0.013
CO[C@H]1C[C@H](O[C@@H]2/C(C)=C/C[C@@H]3C[C@@H](C[C@]4(CC[C@H](C)[C@@H](C5CCCCC5)O4)O3)OC(=O)[C@@H]3C=C(C)/C(=N/O)[C@H]4OC/C(=C\C=C\[C@@H]2C)[C@]43O)O[C@@H](C)[C@@H]1O | 0.919 ± 0.021 | 0.962 ± 0.038 | 0.962 ± 0.037 | 1.05 ± 0.021 | 1.08 ± 0.035
CC1=C2C(O)C(=O)OC3CC4C(C)(C)C(=O)C=C[C@]4(C)C(CC1)[C@]23C (stereo not given in full) | 0.931 ± 0.015 | 0.97 ± 0.13 | 1.015 ± 0.0071 | 1.01 ± 0.14 | 1.14 ± 0.05
COC[C@H]1O[C@@H](OC2OC[C@@H]3O[C@]4(O[C@H]3[C@H]2OC(=O)C(C)C)O[C@H](C)[C@@](O)(C(C)=O)[C@@H]2OCO[C@H]24)[C@@H](OC)[C@@H](O)[C@@H]1O[C@@H]1O[C@H](C)[C@H](OC)[C@H](O[C@H]2C[C@@]3(C)OC4(C[C@@H](O)[C@H](O[C@H]5C[C@@H](O)[C@H](OC(=O)c6c(C)c(Cl)c(O)c(Cl)c6OC)[C@@H](C)O5)[C@@H](C)O4)O[C@@H]3[C@@H](C)O2)[C@H]1O (stereo not given in full) [Avilamycin A] | 0.977 ± 0.033 | 1.02 ± 0.042 | 0.991 ± 0.042 | 1.03 ± 0.028 | 1.03 ± 0.078
C[C@@H]1NC(=O)[C@H](Cc2ccccc2)NC1=O [cyclo(alanylphenylalanyl)] | 1 ± 0.053 | 0.997 ± 0.17 | 0.96 ± 0.025 | 0.987 ± 0.12 | 1.04 ± 0.014
Cc1nc2ccccn2c(=O)c1CCN1CCC(C(=O)c2ccc(F)cc2)CC1 | 0.911 ± 0.15 | 1.03 ± 0.099 | 1.04 ± 0.057 | 1.01 ± 0.037 | 0.947 ± 0.017
NCC(O)CC(=O)O (stereo not given) | 1.035 ± 0.0071 | 1.04 ± 0.09 | 0.965 ± 0.028 | 1.04 ± 0.035 | 1.07 ± 0.035
CC(C)(C)NC[C@H](O)c1ccc(O)c(CO)c1 | 1.01 ± 0.13 | 0.93 ± 0.061 | 0.972 ± 0.069 | 1.02 | 1.07 ± 0.092
C/C=C/C1=CC(=O)[C@@H](O)[C@@H]1O [Terrein] | 0.964 ± 0.066 | 1.03 ± 0.014 | 0.986 ± 0.011 | 1.25 ± 0.085 | 1.1 ± 0.11
COC1=C(OC)C(=O)C(C/C=C(\C)CC/C=C(\C)CC/C=C(\C)CC/C=C(/C)CC/C=C(\C)CC/C=C(\C)CC/C=C(\C)CC/C=C(\C)CC/C=C(\C)CCC=C(C)C)=C(C)C1=O | 1.02 ± 0.035 | 0.993 ± 0.067 | 1.115 ± 0.0071 | 0.98 ± 0.057 | 0.923 ± 0.15
CN1Cc2c(N)cccc2C(c2ccccc2)C1 (stereo not given) | 1.05 ± 0.014 | 1.15 ± 0.021 | 1.03 ± 0.05 | 1.02 ± 0.14 | 1.04 ± 0.014
CC(=O)N1CCN(c2ccc(OCC3COC(Cn4ccnc4)(c4ccc(Cl)cc4Cl)O3)cc2)CC1 (stereo not given) | 0.997 ± 0.033 | 0.9685 ± 0.005 | 0.901 ± 0.012 | 1.05 ± 0.05 | 1.01 ± 0.061
CC(C)CCCC(C)C1CCC2C3CCC4CCCCC4(C)C3CCC12C (stereo not given) | 1 | 0.997 ± 0.033 | 0.9585 ± 0.00071 | 0.94 ± 0.042 | 1.02 ± 0.014
COc1c(O)cc(O)cc1O | 1.01 ± 0.04 | 0.694 ± 0.33 | 1.01 ± 0.021 | 1.09 ± 0.064 | 1.03 ± 0.042
OCCOCCN1CCN(C(c2ccccc2)c2ccc(Cl)cc2)CC1 (stereo not given) | 0.978 ± 0.045 | 1.07 ± 0.014 | 1.01 ± 0.026 | 1.03 ± 0.021 | 1.075 ± 0.0071
CC[C@H](C)C(=O)O[C@H]1C[C@@H](C)C=C2C=C[C@H](C)[C@H](CC[C@@H]3C[C@@H](O)CC(=O)O3)[C@H]21 [Mevinolin, Lovastatin] | 0.966 ± 0.1 | 0.931 ± 0.048 | 0.942 ± 0.017 | 0.836 ± 0.26 | 0.943 ± 0.029
Nc1ccc(S(=O)(=O)Nc2nccs2)cc1 | 1.01 ± 0.031 | 0.911 ± 0.028 | 1.065 ± 0.0071 | 0.999 ± 0.072 | 1.055 ± 0.0071
COc1ccc2c(c1)[C@@]1(C)CCC(=O)C[C@H]1CC2 [5beta-12-METHOXY-4,4-BISNOR-8,11,13-PODOCARPATRIEN-3-ONE] | 0.9975 ± 0.0035 | 1.07 ± 0.071 | 1.01 ± 0.037 | 1.18 ± 0.2 | 1.05 ± 0.057
CC12CCC(CC1)C(C)(C)O2 | 0.996 ± 0.049 | 1.055 ± 0.0071 | 0.934 ± 0.019 | 1.21 ± 0.18 | 1.11 ± 0.099
CCCC(CCC)C(=O)O | 1.03 ± 0.045 | 1.09 ± 0.035 | 0.973 ± 0.052 | 1.115 ± 0.0071 | 1.06 ± 0.078
CC[C@H](C)[C@@H]1NC(=O)[C@H](C)NC1=O [Cyclo(alanylisoleucyl)] | 1.05 ± 0.12 | 1.165 ± 0.0071 | 1.07 ± 0.014 | 1.05 ± 0.028 | 0.992 ± 0.15
COc1ccc(C(=O)CC(=O)O)c2c1C=CC(C)(C)O2 | 1 ± 0.013 | 0.978 ± 0.19 | 0.961 ± 0.098 | 0.991 ± 0.056 | 0.859 ± 0.042
